KB-V1 MDR tox: KB-V1 MDR subline cytotoxicity | KB-V1 MDR cells viability, CellTiter-Glo, 72 h | Potency, µM (highest dose often 46.1 µM), actives largely listed as cytotoxic | hit rate 3.4% among 400,000 | AID 1347076; further: potency means the concentration at half of the fitted maximal effect; on the % scale 0 is the no-effect control and ±100 the full control effect; nearly all actives have a fitted effect of over 60% in size
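Potencies derive from concentration-effect curves fitted to normalized luminescence (CellTiter-Glo) of KB-V1 cells treated for 72 h at 37 degrees C in phenol-red-free DMEM containing 10% FBS.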
MCF10A rerep: inducers of DNA re-replication in MCF 10A breast cells. AID 624296. Potency, µM (top dose mostly 46.1 µM), for inactives: at the top dose activity, positive = re-replication, most hits filed as activators. MCF 10A DNA re-replication, Hoechst nuclear intensity, 48 h. hit rate 2.9% among 350,000; further: potency means the concentration at half of the fitted maximal effect; % of control where 0% means no effect; nearly all actives have a fitted effect of over 50% in size
DRD3 agonist: activates the human D3 dopamine receptor; P35462; D3R DiscoveRx beta-arrestin cells, luminescence, 90 min; max activation, %; hit rate 0.58% among 410,000; AID 652048; in the data active means max activation above about 30%; further: 0% is about no effect
Target sequence (P35462 whole entry, looked up): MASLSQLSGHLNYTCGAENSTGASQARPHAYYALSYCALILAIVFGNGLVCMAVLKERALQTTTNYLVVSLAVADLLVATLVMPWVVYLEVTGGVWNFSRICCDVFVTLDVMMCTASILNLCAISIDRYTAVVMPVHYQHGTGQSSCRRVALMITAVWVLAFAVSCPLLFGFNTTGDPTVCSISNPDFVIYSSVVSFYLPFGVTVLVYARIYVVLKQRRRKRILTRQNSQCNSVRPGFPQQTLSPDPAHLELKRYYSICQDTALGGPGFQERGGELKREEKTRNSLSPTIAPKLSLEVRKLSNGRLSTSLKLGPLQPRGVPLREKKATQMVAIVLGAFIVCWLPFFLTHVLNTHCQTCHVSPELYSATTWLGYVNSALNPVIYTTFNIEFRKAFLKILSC
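Agonist-mode cell screen: cells plated at 1500/well and incubated overnight at 37 °C, then exposed to library compounds for 90 min at 37 °C. Detection reagent was added for 30–60 min at room temperature, and luminescence was read.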
KB-3-1 cytotox: KB-3-1 parental cell cytotoxicity. AID 1347075. Potency, µM (doses to about 46.1 µM), actives largely listed as cytotoxic. hit rate 1.4% among 400,000. KB-3-1 viability, CellTiter-Glo ATP luminescence, 72 h; further: potency means the concentration at half of the fitted maximal effect; on the % scale 0 is the no-effect control and ±100 the full control effect; nearly all actives have a fitted effect of over 60% in size
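Viability of parental KB-3-1 cells, measured by CellTiter-Glo luminescence, followed a 72 h incubation at 37 °C with pinned compounds in phenol-red-free DMEM containing 10% FBS.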
D3 antag: blocks the human D3 dopamine receptor | max response, negative = inhibition, % | P35462 | D3R cells, DiscoveRx beta-arrestin luminescence, antagonist mode; hits give low values | hit rate 2.5% among 360,000; in the data active means max response below about -50%; inconclusive means no clear call, values can overlap the other calls; further: on the % scale 0 is the no-effect control and ±100 the full control effect
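Cells plated overnight at 1500 cells/well, then exposed to library compounds with dopamine controls for 90 minutes at 37 degrees C. DiscoveRx reagent added for 30–60 minutes at room temperature; luminescence read, quantitative HTS format.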
SW480 rerep: DNA re-replication induction in SW480 cells | SW480 DNA re-replication, Hoechst DNA content imaging, 48 h | Potency, µM (doses to about 46.1 µM), for the others: at the highest dose re-replication activation, most hits filed as activators | hit rate 1.8% among 340,000 | AID 624297; further: potency means the concentration at half of the fitted maximal effect; % of control where 0% means no effect; nearly all actives have a fitted effect of over 55% in size
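Treated cells incubate 48 hr (37 C, 5% CO2), are stained 40 min with Hoechst, and nuclear fluorescence is enumerated; a rise in nuclei with high DNA signal marks re-replication.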
* = called active by the depositor; i = inactive; ? = inconclusive; . = no result shown. This is a sample that favours compounds with a hit; in the whole collection about 8.9% have one here. Unless noted, the call rests on the fitted dose curve; in most records, active means well fitted curve in the direction sought with a large enough effect; inconclusive means small, poorly fitted or top-dose-only effect, or another doubt; inactive means no such curve, though single readings can be large; an effect the other way counts as inactive or inconclusive.

SMILES	KB-V1 MDR tox	MCF10A rerep	DRD3 agonist	KB-3-1 cytotox	D3 antag	SW480 rerep
COC(=O)Nc1nc2ccccc2[nH]1	3.7µM*	?	0	10µM*	21	?
N[C@@H](Cc1cc(Br)c(O)c(Br)c1)C(=O)O	.	18µM*	.	.	.	-13%
Cc1nc2cc(C(F)(F)F)ccc2n1C1CCN(Cc2nnnn2Cc2ccc3c(c2)OCO3)CC1	18µM*	?	-5	?	-23	14%
CCC(=Nc1ccc(OC)cc1OC)c1c(O)n(C2CCCCC2)c(=O)[nH]c1=O	i	?	11	i	29	17%
CCOC(=O)[C@]12Cc3cc(C)ccc3[C@H]1N(CCC(=O)OC)C(=O)c1ccccc12	4.1µM*	.	-8	13µM*	-18	.
COC(=O)C12CCc3c(ccc4cc(OC)ccc34)C1=CC(=O)C2 (configuration not stated)	21µM*	5%	2	?	6	14%
CCCCCCCCCC(=O)O[C@H]1CC[C@H]2[C@@H]3CCC4=CC(=O)CC[C@@H]4[C@H]3CC[C@]12C	.	-9%	8	.	.	-4%
COC(=O)C[C@](O)(CCCC(C)(C)O)C(=O)O[C@@H]1C(OC)=C[C@]23CCCN2CCc2cc4c(cc2[C@H]13)OCO4	.	?	.	.	.	26%
CCOC(=O)[C@]12Cc3cc(OC)ccc3[C@H]1N(C)C(=O)c1cc(OC)ccc12	?	.	1	3.7µM*	16	.
CC(=NCc1cccnc1)c1c(O)n(C2CCCCC2)c(=O)[nH]c1=O	18µM*	12%	2	i	20	1%
Clc1cccc(/C=N\Nc2nccs2)c1	?	5.8µM*	-6	i	3	-2%
COc1cccc(OC)c1CN1CCCC(C(=O)c2cccc(Cl)c2)C1 (configuration not stated)	?	17%	-27	i	-78*	-7%
CC1CCOC(=O)C=CC=CC(=O)OC2CC3OC4C5OC5(C)C(O)CC4(COC(=O)C1O)C2(C)C31CO1 (configuration not stated)	5.8µM*	0.23µM*	2	0.21µM*	-11	?
C[C@H](CO)N1C[C@H](C)[C@@H](CN(C)Cc2ccc(-c3ccccc3)cc2)Oc2c(NC(=O)c3ccncc3)cccc2C1=O	i	?	16	?	10	18%
COC(=O)C1=C(c2ccccc2OCc2ccccc2)C[C@@H]2CC[C@H]1N2C(=O)NCCOc1ccccc1Cl	i	?	-19	?	-22	28%
Cc1cc(C=C2C(=O)N(C)C(=O)N(C)C2=O)c(C)n1-c1ccccc1	i	5%	2	i	10	3%
COc1cc2[nH]c(C(=O)N3CCC4(CC3)OCCO4)cc2c(OC)c1OC	i	-1%	-7	i	-84*	-1%
CN1CCN(c2ccc(S(C)(=O)=O)cc2[N+](=O)[O-])CC1	i	-2%	9	i	8	-2%
C[C@]12CCC3=C4CCC(=O)C=C4CC[C@H]3C1CC[C@@H]2O (some centres not stated)	3.7µM*	15%	-5	10µM*	0	-10%
Oc1ccc(C2NCc3ccccc3-n3cccc32)cc1Cl (configuration not stated)	i	?	-12	i	-7	3%
Cc1sc2c(c1C)C(c1cccs1)=NCC(=O)N2CC(=O)NCc1cccs1	?	?	6	i	20	-2%
C=C1C(=O)[C@@]23C[C@H]4[C@@H]5[C@@]6(C)CCC[C@@]57[C@@H]2[C@@H](O)[C@@H]1C[C@H]3[C@H]7N4C6	i	15µM*	-26	?	?	?
Cc1cccc(N2CCN(C(=O)C34CC5CC(CC(C5)C3)C4)CC2)c1C	i	?	0	i	-29	3%
O=c1[nH]c(=O)n(-c2ccc(Br)cc2)c(O)c1C=NC(CO)(CO)CO	?	-1%	0	i	7	4%
Cc1ccc(-c2cc(C(F)F)n3ncc(C(=O)N4CCc5ccccc5C4)c3n2)cc1	?	?	5	i	0	18µM*
SMILES	KB-V1 MDR tox	MCF10A rerep	DRD3 agonist	KB-3-1 cytotox	D3 antag	SW480 rerep
O=C(c1cc(C(=O)NCc2ccc(Cl)cc2)c(=O)n(Cc2ccc(Cl)cc2)c1)c1cc(F)ccc1O	7.3µM*	11%	7	?	24	11%
CN(C)c1ccc(/C=C/C=C2/C(=O)NC(=O)N(c3ccccc3)C2=O)cc1	?	?	-2	i	-22	?
O=C(N/N=C/c1ccc(C(F)(F)F)cc1)c1ccncc1	i	?	-1	i	-18	-2%
CC(=O)OC(C)(C)/C=C/C(=O)[C@](C)(O)C1[C@H](O)C[C@@]2(C)C3CC=C4C(C[C@H](O)C(=O)C4(C)C)[C@]3(C)C(=O)C[C@]12C (some centres not stated)	0.92µM*	?	-23	0.037µM*	-1	?
CCOc1ccc(NC(=O)C2CCCN2C(=O)Oc2ccccc2)cc1 (configuration not stated)	?	-2%	-11	?	-21	?
CCN(CCCl)c1cc(CN(C)C)cc(NC(=O)c2ccc(C(=O)Nc3cc(CN(C)C)cc(N(CC)CCCl)c3)cc2)c1	i	14%	-12	0.52µM*	-84*	?
COc1ccc(C2NCc3ccc4c(c3-n3cccc32)OCO4)cc1O (configuration not stated)	?	4.1µM*	-13	1.3µM*	-22	3.3µM*
COc1ccccc1CCNC1CCCCCC1	?	4%	-13	i	?	1%
Cc1ccccc1-c1nn2c(=O)cc(CN3CCN(C(=O)COc4ccccc4Cl)CC3)nc2s1	i	.	-24	i	.	.
Cc1nonc1OCCNCCNc1ccc([N+](=O)[O-])c2cccnc12	?	2%	-12	?	-63*	-26%
CCOC(=O)[C@]12Cc3cc(C)ccc3[C@H]1N(C1CCCCC1)C(=O)c1ccccc12	2.6µM*	.	-5	1.6µM*	?	.
CC(C)(C)c1ccc(O)cc1	.	-2%	-19	.	.	0%
CN1CCN(c2ncnc(Cl)c2N)CC1	i	-2%	-8	i	-1	-3%
Cn1cnc(CCN)c1	i	-4%	-8	i	-77*	-83%
Cn1c(O)c(C=Nc2ccccc2)c(=O)n(C)c1=O	i	-9%	-7	i	-13	0%
O=c1c2ccccc2nc(-c2ccccc2)n1-c1ccccc1	?	3%	-1	i	-7	-10%
CCC(=NCc1cccnc1)c1c(O)n(C2CCCCC2)c(=O)[nH]c1=O	i	8%	1	i	-2	-4%

High-throughput results (PubChem)
